SMILES strings stand for the structures.

Holding throughout (assay type): functional
Experiment [1] relates to Plasmodium falciparum. Briefly: GSK_TCMDC: Inhibition of Plasmodium falciparum 3D7 in whole red blood cells, using parasite LDH activity as an index of growth. Test compounds present at 2uM.
The test system of experiment [2] is Plasmodium falciparum. Kind of experiment: GSK_TCMDC: Inhibition of Plasmodium falciparum Dd2 in whole red blood cells, using parasite LDH activity as an index of growth. Test compounds present at 2uM.
The test system of the next experiment is HepG2. Briefly: GSK_TCMDC: Percent inhibition of human HepG2 cell line. Test compounds present at 10uM.

With `CCN(CC)Cc1cccc(-c2cc3c(-c4ccc(C(=O)O)c(C(C)C)c4)ccnc3[nH]2)c1OC.O=C(O)C(F)(F)F`, the Inhibition is 99% in the experiment on Plasmodium falciparum [1], 99% in the experiment on Plasmodium falciparum [2] and 57% with HepG2.

As for `COc1ccc(CN2CCCN(Cc3cccc(NC(=O)c4cc5ccccc5s4)c3)CC2)cc1.O=C(O)C(F)(F)F`, the Inhibition in the experiment with Plasmodium falciparum [1] is 94%; in the experiment with Plasmodium falciparum [2] it was 32%; in the experiment with HepG2, 32%.

Regarding `CC1(C)N=C(N)N=C(N)N1c1ccc(Cl)c(Cl)c1.Cl`, the values for the Inhibition in the experiment with Plasmodium falciparum [1], in the experiment with Plasmodium falciparum [2] and in the experiment with HepG2 were 95%, 56% and 67%, respectively.

With `O=C(O)C(F)(F)F.Oc1ccc(CCNc2nc(NCc3ccccc3-c3ccc(C(F)(F)F)cc3)nc(NC3CCNCC3)n2)cc1`, the Inhibition with Plasmodium falciparum [1] is 97%; with Plasmodium falciparum [2], 2%; in the experiment on HepG2 it was 12%.

Consider `CCOc1ccc(C(C)NC(=O)Cc2ccccc2F)cc1OCC` (stereo not given), for which the Inhibition was 96% with Plasmodium falciparum [1], 44% with Plasmodium falciparum [2] and 15% in the experiment on HepG2.

On to `COc1ccc(CC(=O)Nc2ccc(-c3cccc(-c4nc5cccc(C)c5[nH]4)c3)cc2)cc1O`, for which the figures for the Inhibition in the experiment on Plasmodium falciparum [1], with Plasmodium falciparum [2] and with HepG2 were 96%, 30% and 6%, respectively.

Take `COc1c(F)ccc2ncc(Cl)c(CCN3CCC(NCc4ccc5c(n4)NC(=O)CS5)CC3)c12.Cl`: the Inhibition in the experiment on Plasmodium falciparum [1] is listed as 98%; in the experiment on Plasmodium falciparum [2] it was 29%; with HepG2, 30%.

Consider `Fc1cccc(C=NN=c2cc[nH]c3ccccc23)c1`, for which the values for the Inhibition in the experiment with Plasmodium falciparum [1], in the experiment with Plasmodium falciparum [2] and in the experiment with HepG2 were 100%, 72% and 3%, respectively.

`Cc1ccc2c(c1)NCC21CCN(C[C@@H](O)C2CCN(c3ccnc(Cl)c3)CC2)CC1C` (stereo not given in full): the values for the Inhibition with Plasmodium falciparum [1], in the experiment with Plasmodium falciparum [2] and in the experiment on HepG2 were 87%, 69% and 46%, respectively.

As for `COc1ccc(CNC(=O)c2cnc3c(O)cccc3c2Nc2cccc(NC(=O)c3ccc(Cl)c(Cl)c3)c2)cc1.O=C(O)C(F)(F)F`, the figures for the Inhibition with Plasmodium falciparum [1], with Plasmodium falciparum [2] and with HepG2 were 96%, 89% and 54%, respectively.

On to `O=C(Nc1cccc(CN2CCN(Cc3ccc(O)cc3)CC2)c1)c1cc2ccccc2s1.O=C(O)C(F)(F)F`, for which the Inhibition with Plasmodium falciparum [1] turned out to be 100%; with Plasmodium falciparum [2], 26%; with HepG2 it was 15%.

Turning to `Cc1cc(N[C@@H](CC(C)C)C(=O)NCc2cccc(F)c2)nc(NCCc2ccccc2)n1.O=C(O)C(F)(F)F`, the values for the Inhibition with Plasmodium falciparum [1], with Plasmodium falciparum [2] and in the experiment with HepG2 were 88%, 33% and 6%, respectively.

In the case of `O=C(NCCNc1ccnc(NCc2ccc(F)cc2)n1)c1cc2ccccc2s1`, the Inhibition came to 99% with Plasmodium falciparum [1], 17% in the experiment on Plasmodium falciparum [2] and 6% in the experiment on HepG2.

With `CC1CCc2sc(-c3nnc(SC(C)C(=O)N4CCCC4)o3)cc2C1` (stereo not given), the Inhibition in the experiment with Plasmodium falciparum [1] was determined as 93%; in the experiment with Plasmodium falciparum [2] it was 94%; with HepG2 it was 1%.

Take `COc1cc2c(cc1C(F)(F)F)N(C(=O)Nc1cc(F)c(F)c(-c3cccnc3)c1)CC2`: the results for the Inhibition in the experiment on Plasmodium falciparum [1], in the experiment on Plasmodium falciparum [2] and in the experiment with HepG2 were 90%, 15% and 20%, respectively.

For `COc1ccc2c(NN=Cc3ccccn3)ccnc2c1`, the Inhibition was determined as 100% with Plasmodium falciparum [1], 96% in the experiment on Plasmodium falciparum [2] and 14% in the experiment with HepG2.

Turning to `CC(C)(CNCc1ccc(C(F)(F)F)cc1)c1nc(-c2ccnc(N)n2)c(-c2ccc(Cl)c(O)c2)[nH]1.Cl`, the values for the Inhibition with Plasmodium falciparum [1], with Plasmodium falciparum [2] and with HepG2 were 100%, 37% and 32%, respectively.

For `COc1cc(COc2c(C)nc(N)nc2N)cc(OC)c1OC.Cl`, the Inhibition is given as 100% with Plasmodium falciparum [1], 0% with Plasmodium falciparum [2] and 7% in the experiment on HepG2.

In the case of `CS(=O)(=O)Nc1ccc(-c2cnc3[nH]cc(-c4ccc(C(=O)O)cc4)c3c2)cc1`, the Inhibition with Plasmodium falciparum [1] is 95%; in the experiment on Plasmodium falciparum [2] it was 45%; in the experiment on HepG2, 0%.

`O=C(Cc1c[nH]cn1)Nc1ccc(-c2cccc(-c3nc4cc(C(F)(F)F)ccc4[nH]3)c2)cc1`: the values for the Inhibition in the experiment with Plasmodium falciparum [1], in the experiment with Plasmodium falciparum [2] and in the experiment with HepG2 were 100%, 95% and 20%, respectively.

For `Cc1sc2ncnc(Sc3nnc(N)s3)c2c1C`, the Inhibition is reported as 100% with Plasmodium falciparum [1], 100% in the experiment on Plasmodium falciparum [2] and 9% with HepG2.

Regarding `N#Cc1ccc(-c2ccc(C(=O)NCCCCN3CC=C(c4ccc5c(c4OCC4CC4)CCCC5)CC3)cc2)cc1`, the values for the Inhibition in the experiment with Plasmodium falciparum [1], in the experiment on Plasmodium falciparum [2] and in the experiment on HepG2 were 100%, 83% and 22%, respectively.

Regarding `O=C(O)C(F)(F)F.O=S(=O)(NCCN1CCCC1)c1ccc(-c2cccc(CNCc3ccsc3)c2)s1`, the Inhibition in the experiment with Plasmodium falciparum [1] was 90%; in the experiment on Plasmodium falciparum [2] it was 43%; with HepG2 it was 42%.

In the case of `CS(=O)(=O)NCCCNCc1cccc(-c2csc(-c3nc4ccccc4[nH]3)c2)c1.O=C(O)C(F)(F)F`, the figures for the Inhibition in the experiment with Plasmodium falciparum [1], in the experiment with Plasmodium falciparum [2] and in the experiment with HepG2 were 95%, 9% and 23%, respectively.

With `COc1ccc2ccccc2c1CCCCN1CCN(CC(c2ccc(F)cc2)N2CCN(C(C)C)CC2)CC1.Cl` (stereo not given), the Inhibition in the experiment with Plasmodium falciparum [1] came out at 100%; with Plasmodium falciparum [2] it was 83%; in the experiment with HepG2 it was 92%.

As for `COc1c(CN2CCCC2)cccc1-c1cc2c(-c3ccc(C(=O)O)c(C(C)C)c3)ccnc2[nH]1.O=C(O)C(F)(F)F`, the figures for the Inhibition in the experiment with Plasmodium falciparum [1], in the experiment with Plasmodium falciparum [2] and with HepG2 were 99%, 98% and 56%, respectively.

With `Cc1cccc(C)c1CNc1cccc(-c2nc(C)c(C)[nH]2)c1.Cl`, the Inhibition with Plasmodium falciparum [1] stood at 99%; in the experiment on Plasmodium falciparum [2], 44%; in the experiment with HepG2 it was 58%.

Regarding `COc1ccc(CNCc2ccsc2)cc1-c1ccc(S(=O)(=O)NCCN2CCCC2)c(C)c1.O=C(O)C(F)(F)F`, the Inhibition in the experiment on Plasmodium falciparum [1] is 85%; in the experiment on Plasmodium falciparum [2] it was 43%; with HepG2, 49%.

Take `COc1cccc(CCc2c(CCNCCCCCCNCCc3ccccc3)ccc(OC)c2OC)c1.Cl`: the Inhibition with Plasmodium falciparum [1] is given as 100%; in the experiment on Plasmodium falciparum [2], 69%; in the experiment on HepG2, 100%.

As to `CC(=O)Nc1ccc(C(=O)Nc2cccc(-c3ccc(-c4nc5cc(C(F)(F)F)ccc5[nH]4)cc3)c2)cn1`, the Inhibition in the experiment with Plasmodium falciparum [1] was 100%; with Plasmodium falciparum [2], 100%; with HepG2, 46%.

(Values after ChEMBL document CHEMBL1157539, “Thousands of chemical starting points for antimalarial lead identification” (Nature, 2010).)
